Test results as given in PubChem BioAssay (NCATS).
Inconclusive results are not listed. Values without a mark were called inactive. Activity calls are given as the source filed them. Calls come from the whole dose curve; as a rule, active = well fitted curve in the direction sought with a large enough effect; inconclusive = small, poorly fitted or top-dose-only effect, or another doubt; inactive = no such curve, though single readings can be large; an effect the other way counts as inactive or inconclusive.

Assays:
[1] = BET inhibitor-based combinations targeting novel dependencies in MECOM-rearranged (r) AML: SET-2 cell line (AID 2202231); conditions: SET-2 AML cells viability, CellTiter-Glo luminescence, 48 h; viability: active compounds read low, concentration not given here; note: nearly all actives have a fitted effect of over 35% in size;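 for viability: plate controls were DMSO treated cells for no effect and wells without cells for full effect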
Outline: (§1)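 Each compound was tested at eleven concentrations on cells seeded at 500/well. After two days' incubation, ATP-based luminescence reported viability; responses relative to DMSO and blank wells yielded AUC and cell-line-centred Z-AUC.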

[2] = BET inhibitor-based combinations targeting novel dependencies in MECOM-rearranged (r) AML: OCI-AML3 cell line (AID 2202232); conditions: Potency: OCI-AML3 viability; note: nearly all actives have a fitted effect of over 35% in size
Outline: as §1

[3] = BET inhibitor-based combinations targeting novel dependencies in MECOM-rearranged (r) AML: MV-4-11 cell line (AID 2202233); note: nearly all actives have a fitted effect of over 45% in size
Outline: (§2)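 First, 500 cells per well were seeded; next, drugs were pinned as 11-point doses; then plates sat 48 hr in the incubator; finally CellTiter-Glo was added and luminescence read, with AUC and Z-AUC computed.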

[4] = BET inhibitor-based combinations targeting novel dependencies in MECOM-rearranged (r) AML: HNT-34 cell line (AID 2202234); note: nearly all actives have a fitted effect of over 35% in size
Outline: as §2

[5] = BET inhibitor-based combinations targeting novel dependencies in MECOM-rearranged (r) AML: UCSD-AML1 cell line (AID 2202235); note: nearly all actives have a fitted effect of over 40% in size
Outline: as §2

[6] = BET inhibitor-based combinations targeting novel dependencies in MECOM-rearranged (r) AML: AML-191 cell line (AID 2202236; note: nearly all actives have a fitted effect of over 35% in size)
Outline: as §1

[7] = BET inhibitor-based combinations targeting novel dependencies in MECOM-rearranged (r) AML: AML-194 cell line (AID 2202237; note: nearly all actives have a fitted effect of over 40% in size)
Outline: as §1
Potency is the fitted concentration of half-maximal effect.

Row | SMILES | Potency [1] | Potency [2] | Potency [3] | Potency [4] | Potency [5] | Potency [6] | Potency [7] | viability [1]
1 | O=C(CCCCCCNC(=O)c1cnc(N(c2ccccc2)c2ccccc2Cl)nc1)NO | 9.34 µM (active) | 7.42 µM (active) | 3.72 µM (active) | 9.34 µM (active) | 9.34 µM (active) | 7.42 µM (active) | 10.5 µM (active) | 
2 | C[C@@]12C(=O)OC(=O)[C@]1(C)[C@H]1CC[C@@H]2O1 | 4.17 µM (active) | 3.72 µM (active) | 3.32 µM (active) | 2.95 µM (active) | 7.42 µM (active) | 2.95 µM (active) | 2.63 µM (active) | 
3 | C=C1C(=O)O[C@@H]2[C@H]3C(C)=CC[C@@]34O[C@@]4(C)CC[C@@H]12 | 9.34 µM (active) | 8.33 µM (active) | 7.42 µM (active) | 10.5 µM (active) | 13.2 µM (active) | 13.2 µM (active) | 13.2 µM (active) | 
4 | CNCCn1c(=O)c2cc(OC)c(OC)cc2c2cnc3cc4c(cc3c21)OCO4 | 0.0241 µM (active) | 0.0215 µM (active) | 0.0152 µM (active) | 0.0121 µM (active) | 0.0191 µM (active) | 0.0241 µM (active) | 0.0241 µM (active) | 
5 | CC1(C)O[C@@H]2C[C@H]3[C@@H]4C[C@H](F)C5=CC(=O)C=C[C@]5(C)[C@@]4(F)[C@@H](O)C[C@]3(C)[C@]2(C(=O)CO)O1 |  | inactive | inactive | inactive | inactive | inactive | inactive | 113%
6 | Cc1ccc(C(=O)OCc2ccc([C@@H](CN)C(=O)Nc3ccc4cnccc4c3)cc2)c(C)c1 | 14.4 µM (active) | 8.11 µM (active) | 3.23 µM (active) | 5.12 µM (active) | 14.4 µM (active) | 9.1 µM (active) | 8.11 µM (active) | 
